The whole screen tested about 110,000 compounds, of which about 230 (0.21%) showed an effect of 50% or more. The entries come from a sample that favours strong results as a whole.
molecular target: DPAP1 (Plasmodium falciparum, UniProt Q8IIJ9); assay: primary screen, percent inhibition; read by cleavage of a fluorogenic dipeptide substrate; higher = more effect of the substance; parameters: species or system P. falciparum D10 trophozoite lysates; single well
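Further: 30 min substrate incubation versus DMSO and 10 µM JCP410 controls.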

Sequence of DPAP1 (Q8IIJ9 whole entry, looked up): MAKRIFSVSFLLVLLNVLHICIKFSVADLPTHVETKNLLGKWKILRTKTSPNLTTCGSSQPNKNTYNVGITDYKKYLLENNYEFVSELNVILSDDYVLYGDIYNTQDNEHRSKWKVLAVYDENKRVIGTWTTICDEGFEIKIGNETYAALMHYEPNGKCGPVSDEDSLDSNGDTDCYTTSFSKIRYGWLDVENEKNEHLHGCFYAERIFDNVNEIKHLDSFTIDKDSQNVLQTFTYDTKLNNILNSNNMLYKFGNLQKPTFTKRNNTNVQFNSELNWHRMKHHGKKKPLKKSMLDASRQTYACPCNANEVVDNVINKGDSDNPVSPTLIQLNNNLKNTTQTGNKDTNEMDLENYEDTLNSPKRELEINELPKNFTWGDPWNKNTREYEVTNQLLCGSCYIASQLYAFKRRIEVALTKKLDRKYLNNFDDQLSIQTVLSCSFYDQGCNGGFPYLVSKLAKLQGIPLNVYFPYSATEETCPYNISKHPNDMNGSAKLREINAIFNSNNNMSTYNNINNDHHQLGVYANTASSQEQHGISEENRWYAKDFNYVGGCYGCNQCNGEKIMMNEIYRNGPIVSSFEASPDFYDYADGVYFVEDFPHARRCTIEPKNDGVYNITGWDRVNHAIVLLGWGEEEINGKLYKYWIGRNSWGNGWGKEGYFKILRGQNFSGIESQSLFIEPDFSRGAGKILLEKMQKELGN

| Compound | % Inhibition @ 10 uM [%] |
| --- | --- |
| CS(=O)(=O)N(CC(=O)Nc1ccccc1)c1cccc(F)c1 | -10.1 |
| COc1ccc(N(C(C)C(=O)Nc2ccc(C(C)C)cc2)S(C)(=O)=O)cc1 (centres unmarked) | -1.57 |
| COc1ccccc1NC(=O)C1=C(C)N=C2CCCC(O)=C2C1c1ccc(OC)c(OC)c1 (centres unmarked) | 2.51 |
| Cc1ccc(COc2ncnc3[nH]cnc23)c(C)c1 | -3.09 |
| CCn1c(=S)[nH]c2sc3c(c2c1=O)CCC3 | 64.7 |
| Cn1c(C2=CC(C)(C)NC(C)(C)C2)ccc1C1=CC(C)(C)NC(C)(C)C1 | -5.9 |
| CCOC(=O)c1cc(-c2ccccc2)n(CCC(=O)N2CCCC(C)C2)c1C (centres unmarked) | 1.2 |
| COc1ccc(-n2c3c(c(=O)[nH]c2=O)C(NC(=O)c2ccc(F)cc2)(C(F)(F)F)C(=O)N3)cc1 (centres unmarked) | 3.57 |
| COc1ccc2cc3cc(C(=O)NCCN4CCN(Cc5ccccc5)CC4)sc3nc2c1 | 94.4 |
| O=C(NCC(=O)N1CCOCC1)c1ccccc1 | 15.6 |
| O=C1c2ccccc2C(=O)N1c1c(F)c(F)c(C(F)(F)F)c(F)c1F | 1.8 |
| c1ccc2c(c1)CCN(c1ncnc3c1nnn3Cc1cccc3ccccc13)C2 | -0.0678 |
| CCc1nc(SCc2cccnc2)c(C#N)c(C(F)(F)F)c1C | 0.775 |
| Cc1cccc(N2C(=O)C3C4c5ccccc5C(C)(c5ccccc54)C3C2=O)c1 (centres unmarked) | 2.6 |
| O=C1/C(=C\c2cccnc2)CN(Cc2ccccc2)C/C1=C\c1cccnc1 | 0.287 |
| CN1CCN(C(=O)Cn2nc(-c3ccc(Cl)cc3)c3ccccc3c2=O)CC1 | 2.95 |
| Cc1ccc(S(=O)(=O)N2CCCC2)cc1S(=O)(=O)N1CCCC1 | 1.52 |
| S=c1[nH]c(=S)c2c3c(sc2[nH]1)CCC3 | 85.2 |
| Cn1cc(Br)c(C(=O)Nc2sc3c(c2C(N)=O)CCCCC3)n1 | 51.9 |
| COc1ccccc1CNC(=O)Cn1nc(C)n2c(cc3c(OC)cccc32)c1=O | -3.47 |
| COc1ccc(CNC(=O)c2noc3c2COc2ccc(C)cc2-3)cc1 | -3.17 |
| CC(c1ccccc1)N1CSC2=C(C#N)C(c3ccc(Cl)cc3)CC(=O)N2C1 (centres unmarked) | 73.1 |
| COc1ccc(C(=O)NCc2nnc(SCC(=O)NC3CCCCC3)o2)cc1 | 76.6 |
| CC(=O)ON1C(=O)C(c2ccccc2)=C(c2ccccc2)C1=O | 82 |
| CCOC(=O)c1c(-c2ccc(F)cc2)csc1NC(=O)c1c(-c2ccccc2)noc1C | 0.64 |
| Cc1ccc(-c2nn3c(CC#N)nnc3c3ccccc23)cc1 | 6.38 |
| COC(=O)c1sccc1-n1c(S)c(C#N)c(N)c(C#N)c1=N | -2.21 |
| O=C1/C(=C/c2ccc3nccnc3c2)CN(Cc2ccccc2)C/C1=C\c1ccc2nccnc2c1 | 6.89 |
| Cc1cc(C)c2c3c1C1C=CCC1CN3C(C(=O)O)C1CC=CC21 (centres unmarked) | 3.65 |

— paper PMC6919601, “Identification of Plasmodium dipeptidyl aminopeptidase allosteric inhibitors by high throughput screening” (PLoS ONE, 2019)
